Consider 39 targets from the supplement of paper PMC10849652.

Targets with a hit are over-represented here; the source holds about 7,900 in all. About 0.6% of all pairs of compound and target were hits. A number with no mark means an inactive call.

Chain of UniProt Q6VY07 (Q6VY07 whole entry, looked up): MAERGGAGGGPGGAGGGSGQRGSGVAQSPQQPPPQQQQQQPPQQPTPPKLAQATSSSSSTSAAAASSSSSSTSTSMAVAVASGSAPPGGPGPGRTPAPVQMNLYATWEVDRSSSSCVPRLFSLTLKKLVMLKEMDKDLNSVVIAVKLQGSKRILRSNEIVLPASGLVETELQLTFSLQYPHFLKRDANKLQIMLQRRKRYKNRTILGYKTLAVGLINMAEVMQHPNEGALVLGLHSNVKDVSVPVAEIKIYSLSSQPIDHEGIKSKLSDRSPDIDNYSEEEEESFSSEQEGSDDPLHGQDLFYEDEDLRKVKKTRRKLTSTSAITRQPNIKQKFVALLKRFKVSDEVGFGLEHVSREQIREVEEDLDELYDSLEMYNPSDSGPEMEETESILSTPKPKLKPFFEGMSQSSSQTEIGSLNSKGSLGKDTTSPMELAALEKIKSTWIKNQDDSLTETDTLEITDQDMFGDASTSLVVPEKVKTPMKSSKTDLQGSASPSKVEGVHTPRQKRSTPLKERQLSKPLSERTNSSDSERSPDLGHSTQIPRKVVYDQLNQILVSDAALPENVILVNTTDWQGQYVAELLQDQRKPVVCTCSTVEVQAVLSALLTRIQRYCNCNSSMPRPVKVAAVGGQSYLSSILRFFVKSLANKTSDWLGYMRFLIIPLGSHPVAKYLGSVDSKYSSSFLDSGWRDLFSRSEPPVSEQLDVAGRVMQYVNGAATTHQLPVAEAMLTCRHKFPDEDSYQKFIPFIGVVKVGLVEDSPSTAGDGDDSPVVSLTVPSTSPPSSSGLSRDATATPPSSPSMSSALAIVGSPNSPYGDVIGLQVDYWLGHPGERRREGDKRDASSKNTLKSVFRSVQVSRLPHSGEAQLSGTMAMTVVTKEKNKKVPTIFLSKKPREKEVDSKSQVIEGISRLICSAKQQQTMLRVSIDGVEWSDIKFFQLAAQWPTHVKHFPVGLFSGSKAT
Chain of UniProt Q14978 (Q14978 whole entry, looked up): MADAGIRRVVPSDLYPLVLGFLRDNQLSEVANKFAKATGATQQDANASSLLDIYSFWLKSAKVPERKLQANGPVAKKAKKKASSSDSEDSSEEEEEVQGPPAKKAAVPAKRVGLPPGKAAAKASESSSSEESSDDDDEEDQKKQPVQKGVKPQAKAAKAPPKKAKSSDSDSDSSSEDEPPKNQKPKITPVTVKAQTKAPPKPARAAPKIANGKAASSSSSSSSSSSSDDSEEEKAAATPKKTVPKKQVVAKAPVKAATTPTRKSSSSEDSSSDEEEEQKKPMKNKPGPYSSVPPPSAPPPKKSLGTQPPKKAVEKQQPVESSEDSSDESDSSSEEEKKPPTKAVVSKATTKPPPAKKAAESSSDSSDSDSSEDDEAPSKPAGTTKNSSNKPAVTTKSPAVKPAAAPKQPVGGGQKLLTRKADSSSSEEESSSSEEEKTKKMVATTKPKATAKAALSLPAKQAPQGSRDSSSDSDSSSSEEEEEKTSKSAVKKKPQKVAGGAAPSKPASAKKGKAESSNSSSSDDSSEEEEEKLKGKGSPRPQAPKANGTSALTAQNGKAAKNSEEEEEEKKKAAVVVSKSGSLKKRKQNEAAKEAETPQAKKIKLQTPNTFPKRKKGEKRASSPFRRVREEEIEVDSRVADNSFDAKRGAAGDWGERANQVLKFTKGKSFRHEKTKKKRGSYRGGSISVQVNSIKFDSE
Chain of UniProt P49116 (P49116 whole entry, looked up): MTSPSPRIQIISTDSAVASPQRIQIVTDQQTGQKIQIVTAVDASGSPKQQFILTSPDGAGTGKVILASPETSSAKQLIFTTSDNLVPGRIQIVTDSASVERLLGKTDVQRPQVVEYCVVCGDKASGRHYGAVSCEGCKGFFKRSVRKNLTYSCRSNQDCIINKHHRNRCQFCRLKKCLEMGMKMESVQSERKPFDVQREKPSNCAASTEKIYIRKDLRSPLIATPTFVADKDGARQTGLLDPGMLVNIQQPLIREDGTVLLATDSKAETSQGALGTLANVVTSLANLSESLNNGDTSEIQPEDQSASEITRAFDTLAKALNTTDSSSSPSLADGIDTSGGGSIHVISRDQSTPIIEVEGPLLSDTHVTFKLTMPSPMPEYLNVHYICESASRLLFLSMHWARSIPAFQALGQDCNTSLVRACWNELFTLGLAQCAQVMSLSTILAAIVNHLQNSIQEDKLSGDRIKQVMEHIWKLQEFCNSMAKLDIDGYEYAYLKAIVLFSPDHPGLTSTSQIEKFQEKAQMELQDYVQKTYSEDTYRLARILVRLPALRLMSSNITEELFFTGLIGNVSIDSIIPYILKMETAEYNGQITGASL
Chain of MTHFD1, A0A384N5Y3 (A0A384N5Y3 whole entry, looked up): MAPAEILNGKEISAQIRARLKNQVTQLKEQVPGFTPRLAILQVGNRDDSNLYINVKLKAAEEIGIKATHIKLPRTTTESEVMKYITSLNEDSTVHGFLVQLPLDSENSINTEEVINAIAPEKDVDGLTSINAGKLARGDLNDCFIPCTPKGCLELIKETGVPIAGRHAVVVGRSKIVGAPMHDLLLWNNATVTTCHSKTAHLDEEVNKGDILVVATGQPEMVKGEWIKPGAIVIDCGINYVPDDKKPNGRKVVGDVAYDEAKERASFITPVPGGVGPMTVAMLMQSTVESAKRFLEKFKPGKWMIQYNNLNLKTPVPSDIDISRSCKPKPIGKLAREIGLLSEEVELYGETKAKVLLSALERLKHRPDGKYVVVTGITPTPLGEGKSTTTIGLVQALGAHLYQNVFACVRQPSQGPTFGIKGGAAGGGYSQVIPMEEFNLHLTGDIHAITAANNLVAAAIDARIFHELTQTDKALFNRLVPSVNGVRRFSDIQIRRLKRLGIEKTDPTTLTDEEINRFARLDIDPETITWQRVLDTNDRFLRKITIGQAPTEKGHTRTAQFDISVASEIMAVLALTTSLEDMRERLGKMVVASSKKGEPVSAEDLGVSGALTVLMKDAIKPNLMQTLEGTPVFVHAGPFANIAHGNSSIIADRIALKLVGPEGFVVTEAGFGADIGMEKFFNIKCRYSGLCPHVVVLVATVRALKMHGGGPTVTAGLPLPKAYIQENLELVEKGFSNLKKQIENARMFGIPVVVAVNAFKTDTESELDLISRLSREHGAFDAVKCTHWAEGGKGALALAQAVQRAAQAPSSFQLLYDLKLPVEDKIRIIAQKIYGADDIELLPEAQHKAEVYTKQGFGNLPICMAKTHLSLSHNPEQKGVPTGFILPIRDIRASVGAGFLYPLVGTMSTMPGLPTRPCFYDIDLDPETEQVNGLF
Chain of UniProt O95169 (O95169 whole entry, looked up): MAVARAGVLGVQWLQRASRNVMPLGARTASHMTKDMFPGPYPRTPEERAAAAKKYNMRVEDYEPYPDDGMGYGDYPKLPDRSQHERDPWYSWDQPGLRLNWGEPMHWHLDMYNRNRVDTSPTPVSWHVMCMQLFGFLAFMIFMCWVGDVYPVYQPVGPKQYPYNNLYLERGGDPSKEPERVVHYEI
Chain of UniProt P43246 (P43246 whole entry, looked up): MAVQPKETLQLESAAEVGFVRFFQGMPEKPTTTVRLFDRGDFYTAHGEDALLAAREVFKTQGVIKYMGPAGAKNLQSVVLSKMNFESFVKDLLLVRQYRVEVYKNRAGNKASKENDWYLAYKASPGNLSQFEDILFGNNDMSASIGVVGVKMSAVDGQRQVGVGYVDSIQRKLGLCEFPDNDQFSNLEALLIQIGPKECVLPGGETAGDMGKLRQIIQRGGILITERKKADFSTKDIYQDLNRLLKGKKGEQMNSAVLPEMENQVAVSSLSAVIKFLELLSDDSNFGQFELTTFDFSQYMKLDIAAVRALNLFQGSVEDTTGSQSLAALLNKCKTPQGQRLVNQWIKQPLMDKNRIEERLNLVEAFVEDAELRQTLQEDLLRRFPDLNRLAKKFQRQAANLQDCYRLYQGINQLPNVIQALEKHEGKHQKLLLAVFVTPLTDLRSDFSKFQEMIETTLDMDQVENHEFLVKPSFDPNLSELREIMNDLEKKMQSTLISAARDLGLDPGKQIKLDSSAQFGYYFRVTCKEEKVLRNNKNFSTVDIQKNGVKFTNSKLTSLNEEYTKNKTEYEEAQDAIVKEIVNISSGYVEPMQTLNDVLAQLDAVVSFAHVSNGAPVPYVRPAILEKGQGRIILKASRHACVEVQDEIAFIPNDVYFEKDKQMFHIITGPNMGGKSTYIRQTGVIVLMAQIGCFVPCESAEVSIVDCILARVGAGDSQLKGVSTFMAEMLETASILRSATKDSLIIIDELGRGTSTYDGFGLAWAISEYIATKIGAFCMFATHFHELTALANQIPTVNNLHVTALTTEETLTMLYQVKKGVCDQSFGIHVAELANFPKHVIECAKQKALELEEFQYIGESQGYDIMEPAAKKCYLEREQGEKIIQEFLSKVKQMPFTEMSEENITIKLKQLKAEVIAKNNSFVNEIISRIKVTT
Chain of UniProt Q9UBD5 (Q9UBD5 whole entry, looked up): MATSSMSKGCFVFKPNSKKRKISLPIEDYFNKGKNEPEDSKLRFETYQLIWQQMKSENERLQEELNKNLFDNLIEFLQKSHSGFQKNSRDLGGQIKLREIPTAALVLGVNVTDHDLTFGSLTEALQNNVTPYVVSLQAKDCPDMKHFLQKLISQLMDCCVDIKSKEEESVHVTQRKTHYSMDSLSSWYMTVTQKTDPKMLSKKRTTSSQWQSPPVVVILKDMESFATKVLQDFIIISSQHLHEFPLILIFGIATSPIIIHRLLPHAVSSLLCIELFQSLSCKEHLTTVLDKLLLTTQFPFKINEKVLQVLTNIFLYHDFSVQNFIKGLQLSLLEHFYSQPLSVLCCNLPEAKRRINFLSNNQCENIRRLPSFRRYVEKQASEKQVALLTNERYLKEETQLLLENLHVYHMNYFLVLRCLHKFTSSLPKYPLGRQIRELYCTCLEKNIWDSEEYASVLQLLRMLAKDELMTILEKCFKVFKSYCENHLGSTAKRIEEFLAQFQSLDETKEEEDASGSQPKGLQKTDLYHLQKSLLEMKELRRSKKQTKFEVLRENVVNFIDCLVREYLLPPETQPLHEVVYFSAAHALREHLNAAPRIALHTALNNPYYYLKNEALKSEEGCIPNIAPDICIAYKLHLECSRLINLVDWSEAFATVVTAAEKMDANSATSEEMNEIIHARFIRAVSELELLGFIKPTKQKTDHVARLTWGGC

Compound in one experiment: NC(=O)Nc1cc(-c2cccc(F)c2)sc1C(=O)N[C@H]1CCCNC1
As to the kind of experiment: log2 fold change, soluble protein after heating vs DMSO (PISA); higher = thermal stabilisation; K562 cells, 10 uM, 30 min; active = over 0.2 and 3.5 SD of the protein, either way, in both replicates (recomputed). The gist of the method: (§1)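 K562 cells at 2×10^6 cells/mL were exposed to 10 μM compound for 30 min, then aliquots were heated for 3 min across 48°C-58°C, pooled, and extracted in PBS containing 0.5% NP-40 at 4°C. The supernatant after 21,000xg for 90 min was taken as soluble protein and measured by TMTpro 16plex LC-MS/MS with channel sums equalised. Thermal stability is reported relative to control samples, with values from duplicates. Fold changes are given on a log2 scale.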
As for NFATC2 (UniProt Q13469), the log2 fold change is -0.076.

In the case of MRPS18B (UniProt Q9Y676), the log2 fold change was 0.133.

Consider PACS1 (UniProt Q6VY07), for which the log2 fold change was 0.

Regarding NUP205 (UniProt Q92621), the log2 fold change was -0.042.

For the target NA, A0A0B4J2A0, the log2 fold change was -0.025.

Consider OSBP (UniProt P22059), for which the log2 fold change is -0.007.

For the target MKNK1 (UniProt Q9BUB5), the log2 fold change was 0.226.

Regarding NMNAT1 (UniProt Q9HAN9), the log2 fold change was 0.171.

With MRPS25 (UniProt P82663), the log2 fold change is -0.031.

For NME1 isoform 2 (UniProt P15531), the log2 fold change is 0.012.

As for MRPL47 (UniProt Q9HD33), the log2 fold change is 0.024.

Regarding NDUFA12 (UniProt Q9UI09), the log2 fold change is -0.018.

For MOV10 (UniProt Q9HCE1), the log2 fold change is 0.007.

Take MTHFD1, A0A384N5Y3: the log2 fold change was -0.048.

In the case of MRPS5 (UniProt P82675), the log2 fold change is 0.009.

For NFATC2IP (UniProt Q8NCF5), the log2 fold change was -0.016.

Turning to NOL11 (UniProt Q9H8H0), the log2 fold change was 0.042.

Take NDUFA6 (UniProt P56556): the log2 fold change was -0.023.

For OSBPL8 (UniProt Q9BZF1), the log2 fold change is -0.06.

Turning to NOSIP (UniProt Q9Y314), the log2 fold change is 0.

On to NR2C2 isoform 2 (UniProt P49116), for which the log2 fold change is -0.056.

As to NDUFB8 (UniProt O95169), the log2 fold change was 0.028.

As for NQO1 (UniProt P15559), the log2 fold change was -0.032.

MSH2 (UniProt P43246): the log2 fold change is -0.069.

MT-ATP6 (UniProt P00846): the log2 fold change was -0.003.

For MRPS2 (UniProt Q9Y399), the log2 fold change is 0.105.

In the case of NOB1 (UniProt Q9ULX3), the log2 fold change was -0.032.

In the case of MPP1 (UniProt Q00013), the log2 fold change was -0.083.

For the target NUCKS1 (UniProt Q9H1E3), the log2 fold change is -0.405 (active).

Regarding ORC3 isoform 2 (UniProt Q9UBD5), the log2 fold change was 0.018.

As to NOLC1 isoform 2 (UniProt Q14978), the log2 fold change was 0.149.

Consider NEDD4 isoform 4 (UniProt P46934), for which the log2 fold change was -0.043.

Take MRPS22 (UniProt P82650): the log2 fold change was -0.008.

MSTO1 (UniProt Q9BUK6): the log2 fold change is 0.013.

NCAPD2 (UniProt Q15021): the log2 fold change was -0.109.

On to MYL12B (UniProt O14950), for which the log2 fold change was 0.09.

For NEU1 (UniProt Q99519), the log2 fold change was -0.081.

Regarding NA, A0A096LPI6, the log2 fold change was 0.03.

Turning to MRPS33 (UniProt Q9Y291), the log2 fold change is 0.019.

Compound in a further experiment: NC(=O)c1cnc(N[C@@H]2CCCC[C@@H]2N)nc1Nc1cccc(-n2nccn2)c1
Described as above. The gist of the method: as §1
Turning to NFATC2 (UniProt Q13469), the log2 fold change is -0.203.

On to MRPS18B (UniProt Q9Y676), for which the log2 fold change was 0.

PACS1 (UniProt Q6VY07): the log2 fold change was 0.041.

On to NUP205 (UniProt Q92621), for which the log2 fold change was -0.023.

As for NA, A0A0B4J2A0, the log2 fold change is 0.029.

With OSBP (UniProt P22059), the log2 fold change was 0.019.

On to MKNK1 (UniProt Q9BUB5), for which the log2 fold change was -0.157.

As for NMNAT1 (UniProt Q9HAN9), the log2 fold change was 0.145.

Regarding MRPS25 (UniProt P82663), the log2 fold change is 0.046.

NME1 isoform 2 (UniProt P15531): the log2 fold change was -0.017.

On to MRPL47 (UniProt Q9HD33), for which the log2 fold change is 0.058.

As to NDUFA12 (UniProt Q9UI09), the log2 fold change was -0.038.

As for MOV10 (UniProt Q9HCE1), the log2 fold change was 0.031.

MTHFD1, A0A384N5Y3: the log2 fold change was -0.033.

On to MRPS5 (UniProt P82675), for which the log2 fold change is 0.034.

For NFATC2IP (UniProt Q8NCF5), the log2 fold change was -0.017.

Consider NOL11 (UniProt Q9H8H0), for which the log2 fold change is 0.055.

Take NDUFA6 (UniProt P56556): the log2 fold change is 0.028.

On to OSBPL8 (UniProt Q9BZF1), for which the log2 fold change was -0.03.

Consider NOSIP (UniProt Q9Y314), for which the log2 fold change was -0.004.

With NR2C2 isoform 2 (UniProt P49116), the log2 fold change was -0.036.

Take NDUFB8 (UniProt O95169): the log2 fold change is 0.083.

With NQO1 (UniProt P15559), the log2 fold change is 0.039.

As for MSH2 (UniProt P43246), the log2 fold change was -0.06.

As to MT-ATP6 (UniProt P00846), the log2 fold change is -0.007.

As for MRPS2 (UniProt Q9Y399), the log2 fold change is -0.079.

On to NOB1 (UniProt Q9ULX3), for which the log2 fold change was 0.002.

As for MPP1 (UniProt Q00013), the log2 fold change is -0.015.

For the target NUCKS1 (UniProt Q9H1E3), the log2 fold change is 0.035.

Take ORC3 isoform 2 (UniProt Q9UBD5): the log2 fold change was -0.09.

Consider NOLC1 isoform 2 (UniProt Q14978), for which the log2 fold change was -0.031.

For NEDD4 isoform 4 (UniProt P46934), the log2 fold change is -0.027.

For MRPS22 (UniProt P82650), the log2 fold change is 0.031.

For the target MSTO1 (UniProt Q9BUK6), the log2 fold change is 0.015.

Take NCAPD2 (UniProt Q15021): the log2 fold change was -0.075.

For the target MYL12B (UniProt O14950), the log2 fold change is 0.084.

In the case of NEU1 (UniProt Q99519), the log2 fold change was -0.088.

For the target NA, A0A096LPI6, the log2 fold change is 0.04.

As for MRPS33 (UniProt Q9Y291), the log2 fold change was 0.02.
